According to PubChem BioAssay (Tox21):
Records with an inconclusive call do not appear. Activity calls are given as the source filed them. Unless noted, calls come from the whole dose curve; as a rule, active = well fitted curve in the direction sought with a large enough effect in the repeat runs; inconclusive = weak or mixed curves; inactive = no such curve, though single readings can be large; an effect the other way counts as inactive or inconclusive.

Columns and labels:
[1] = qHTS assay to identify small molecule agonists of the hypoxia (HIF-1) signaling pathway - cell viability counter screen (AID 1224844; calls by dose curve; note: nearly all actives have a fitted effect of over 50% in size)
Procedure, shortened: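 Cytotoxicity measured by CellTiter-Glo ATP luminescence in the wells also read for beta-lactamase signal. Cells were HRE-bla ME-180 (2,000/well, 0.5% dialyzed FBS), exposed to compounds for 17 h at 37C.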

[2] = qHTS assay to identify small molecule agonists of H2AX (AID 1224845; active = well fitted activation curve with a large enough effect in the signal ratio in the repeat runs, not every such curve was filed as active; the % refers to the signal ratio)
Procedure, shortened: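 Wild-type CHO-K1 cells plated overnight, then exposed 3 hr at 37C to compounds at 15 concentrations (0.76% DMSO). Lysed, then HTRF anti-pH2AX(S139)-cryptate/anti-H2AX-d2 detection after 24 hr at room temperature; emissions 665 and 620 nm.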

[3] = qHTS assay to identify small molecule agonists of the hypoxia (HIF-1) signaling pathway (AID 1224846; active = well fitted activation curve with a large enough effect in the signal ratio in the repeat runs, not every such curve was filed as active; the % refers to the signal ratio)
Procedure, shortened: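 Compounds added to ME-180 cells carrying hypoxia-response-element beta-lactamase reporter (0.5% dialyzed FBS, 5 h preplating), 17 h at 37C; agonist activity detected by CCF4-AM B/G FRET read-out.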

[4] = qHTS assay to identify small molecule agonists of H2AX - cell viability counter screen (AID 1224847; calls by dose curve; note: top concentration of the series differs between compounds; nearly all actives have a fitted effect of over 30% in size)
Procedure, shortened: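 Cytotoxicity counter screen in wild-type CHO-K1 cells: a 3 hr compound treatment at 37C across 15 concentrations, followed by CellTiter-Glo luminescence to gauge viable cells.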

[5] = qHTS assay to identify small molecule antagonists of the estrogen related receptor (ERR) signaling pathway from Tox21 library (AID 1224848); note: nearly all actives have a fitted effect of over 50% in size; note: potency is the fitted concentration of half-maximal effect
Procedure, shortened: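 Tox21 10K compounds in DMSO tested for ERR pathway antagonism in NTP's ERR cell line; 18 h, 37 C exposure; ONE-Glo luminescence.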

[6] = qHTS assay to identify small molecule agonists of the estrogen related receptor (ERR) signaling pathway from Tox21 library (AID 1224849; calls by dose curve; note: nearly all actives have a fitted effect of over 15% in size); conditions: ERR reporter cell line, ONE-Glo luciferase, 18 h; at 92.4 µM (top of the series) unless noted
Procedure, shortened: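 Luminescent agonist read-out (One-Glo, 30-minute room-temperature incubation) following 18-hour compound treatment at 37 C of the ERR cell line, which had been plated 6 hours before dosing.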

[7] = qHTS RealTime-Glo MT Cell Viability Assay in HepG2 cells - 24 hour (AID 1224867); note: nearly all actives have a fitted effect of over 50% in size
Procedure, shortened: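 Tox21 10K library screened in qHTS format on HepG2 cells carrying RealTime-Glo reagents. Compounds were added after a 5 h preincubation, and the luminescent signal from continuous culture was measured repeatedly during 40 h treatment.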

[8] = qHTS RealTime-Glo MT Cell Viability Assay in HEK293 cells - 32 hour (AID 1224868); note: top concentration of the series differs between compounds; nearly all actives have a fitted effect of over 50% in size
Procedure, shortened: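 Luminescence generated by NanoLuc from substrate produced by living HEK293 cells served as the viability signal. Each value reflects the reading at its stated time point during continuous 40 h compound exposure at 37 C.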

[9] = A CellTox Green Cytotoxicity Assay to monitor cytotoxicity in HEK293 cells - 0 hour (AID 1224869); note: nearly all actives have a fitted effect of over 50% in size
Procedure, shortened: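 Fluorescence from a DNA-binding dye excluded by viable cells was measured repeatedly in the same HEK293 wells (600 cells/well) during continuous compound exposure at 37 C. Each assay gives one read point: 0, 8, 16, 24, 32 or 40 h.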

[10] = qHTS RealTime-Glo MT Cell Viability Assay in HepG2 cells - 40 hour (AID 1224870); note: nearly all actives have a fitted effect of over 50% in size
Procedure, shortened: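 HepG2 cells mixed with RealTime-Glo MT reagents (NanoLuc plus cell-permeant prosubstrate) were seeded at 600 cells/well, incubated 5 h at 37 C/5% CO2, then pinned with compounds in DMSO; nonlytic luminescence tracked viability during 40 h treatment.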
% is set by controls: 0 for no effect and ±100 for the full control effect.

CC(C)(C)c1n[nH]c(=S)n(N)c1=O
inactive: outcome [1] | outcome [2] | outcome [3] | Potency [4] | Potency [5] | activity change, positive = activation [6] -1.28% | outcome [7] | Potency [8] | outcome [9]

OCCCCC(O)CO (stereo not drawn)
inactive: outcome [1] | outcome [2] | outcome [3] | Potency [4] | Potency [5] | activity change, positive = activation [6] -0.533% | outcome [7] | Potency [8] | outcome [9] | outcome [10]

CC(=O)Nc1ccc(S(=O)(=O)Cl)cc1
inactive: outcome [1] | outcome [2] | outcome [3] | Potency [4] | Potency [5] | activity change, positive = activation [6] -0.863% | outcome [7] | Potency [8] | outcome [9] | outcome [10]

CC(=O)c1sc(C)nc1C
inactive: outcome [1] | outcome [2] | outcome [3] | Potency [4] | Potency [5] | activity change, positive = activation [6] -11% | outcome [7] | Potency [8] | outcome [9] | outcome [10]

CCCCCCCCC(=O)Cl
inactive: outcome [1] | outcome [2] | outcome [3] | Potency [4] | Potency [5] | activity change, positive = activation [6] 0.757% | outcome [7] | Potency [8] | outcome [9]

CCCCCCCCCCCCCC
inactive: outcome [1] | outcome [2] | outcome [3] | Potency [4] | Potency [5] | activity change, positive = activation [6] 2.93% | outcome [7] | Potency [8] | outcome [9]

COc1cc(N)ccc1C
inactive: outcome [1] | outcome [2] | outcome [3] | Potency [4] | activity change, positive = activation [6] -31.2% | outcome [7] | Potency [8] | outcome [9] | outcome [10]
active: Potency [5] 27 µM

CC(=O)N[C@@H](CCC(=O)O)C(=O)O
inactive: outcome [1] | outcome [2] | outcome [3] | Potency [4] | Potency [5] | activity change, positive = activation [6] 5.46% [at 42.5 µM] | outcome [7] | Potency [8] | outcome [9] | outcome [10]

CCC(C)(CCC(C)C)C(=O)O (stereo not drawn)
inactive: outcome [1] | outcome [2] | outcome [3] | Potency [4] | Potency [5] | activity change, positive = activation [6] -1.46% | outcome [7] | Potency [8] | outcome [9] | outcome [10]

CN(C)CCOCCO
inactive: outcome [1] | outcome [2] | outcome [3] | Potency [4] | Potency [5] | activity change, positive = activation [6] 6.59% | outcome [7] | Potency [8] | outcome [9] | outcome [10]

CCNC(=O)C1CC(C)CCC1C(C)C (stereo not drawn)
inactive: outcome [1] | outcome [2] | outcome [3] | Potency [4] | Potency [5] | activity change, positive = activation [6] -8.38% | outcome [7] | Potency [8] | outcome [9] | outcome [10]

C[Si](C)=O
inactive: activity change, negative = cytotoxicity [1] 3.37% [at 6.97 µM] | activation (H2AX phosphorylation) [2] -1.6% [at 14 µM] | activation [3] -1.19% [at 7.01 µM] | activity change, negative = cytotoxicity [4] -6.59% [at 14 µM] | activity, negative = inhibition [5] 1.05% [at 8.39 µM] | activity change, positive = activation [6] 0.654% [at 8.39 µM] | activity change, negative = cytotoxicity [7] 0.943% [at 6.97 µM] | activity change, negative = cytotoxic [8] 1.65% [at 6.97 µM] | cytotoxicity [9] 2.11% [at 6.97 µM]

N[C@@H](CCC(=O)Nc1ccc([N+](=O)[O-])cc1)C(=O)O
inactive: outcome [1] | outcome [2] | outcome [3] | Potency [4] | Potency [5] | activity change, positive = activation [6] -15.8% | outcome [7] | Potency [8] | outcome [9] | outcome [10]

CCO[Si](CCCS)(OCC)OCC
inactive: outcome [1] | outcome [2] | outcome [3] | Potency [4] | Potency [5] | activity change, positive = activation [6] 5.01% | outcome [7] | Potency [8] | outcome [9]

Cc1cc(Cl)c(C)cc1Cl
inactive: outcome [1] | outcome [2] | outcome [3] | Potency [4] | Potency [5] | activity change, positive = activation [6] -5.35% | outcome [7] | Potency [8] | outcome [9] | outcome [10]

CCCC/C=C\CCCCCCCCCC=O
inactive: outcome [1] | outcome [2] | outcome [3] | Potency [4] | Potency [5] | activity change, positive = activation [6] 2.29% | outcome [7] | Potency [8] | outcome [9] | outcome [10]

COc1ccc(Br)c(C)c1
inactive: outcome [1] | outcome [2] | outcome [3] | Potency [4] | Potency [5] | activity change, positive = activation [6] -0.068% | outcome [7] | Potency [8] | outcome [9] | outcome [10]

COC(=O)CCCCCCCC(=O)OC
inactive: outcome [1] | outcome [2] | outcome [3] | Potency [4] | Potency [5] | activity change, positive = activation [6] 1.98% | outcome [7] | Potency [8] | outcome [9]

COC(=O)c1ccccc1C(=O)c1ccc(OCCN2CCCCC2)cc1
inactive: outcome [1] | outcome [2] | outcome [3] | Potency [4] | Potency [5] | activity change, positive = activation [6] 1.12% [at 42.5 µM] | outcome [7] | Potency [8] | outcome [9]

O=C(O)c1cc(Cl)cc([N+](=O)[O-])c1Cl
inactive: outcome [1] | outcome [2] | outcome [3] | Potency [4] | Potency [5] | activity change, positive = activation [6] -9.65% | outcome [7] | Potency [8] | outcome [9] | outcome [10]

CCCCC(CC)COCCO (stereo not drawn)
inactive: outcome [1] | outcome [2] | outcome [3] | Potency [4] | Potency [5] | activity change, positive = activation [6] 5.52% | outcome [7] | Potency [8] | outcome [9] | outcome [10]

CNC(=O)[C@H]1O[C@@H](n2cnc3c(NCc4cc(Cl)ccc4OCc4cc(C)no4)ncnc32)[C@H](O)[C@@H]1N
inactive: outcome [1] | outcome [2] | outcome [3] | Potency [4] | Potency [5] | activity change, positive = activation [6] -1.8% | outcome [7] | Potency [8] | outcome [9] | outcome [10]
